{"source": "PubChem BioAssay", "note": "Calls of active or inactive are those of the source.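 The calls were made as follows, unless noted: active = growth inhibition above 50% at the single 2 µM test dose, taken to imply half-maximal potency below 2 µM; inactive = the rest.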"}
{"test": "antimalarial activity against Dd2 strain (AID 2302);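 also: 0% = DMSO untreated growth and 100% = chloroquine plus artemisinin killed control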", "details": "P. falciparum Dd2 in RBCs, LDH growth readout, 72 h; at 2 µM; stronger effect = higher value"}
{"smiles": "N#Cc1ccc(N2CCN(Cc3ccc(-c4cccc(-c5nc6ccccc6[nH]5)c4)cc3)CC2)nc1", "growth inhibition": "29% (inactive)"}
{"smiles": "COc1ccc(CNCc2ccc(-c3cccc(-c4nc5ccc(F)cc5[nH]4)c3)cc2)cc1", "growth inhibition": "94% (active)"}
{"smiles": "FC(F)(F)c1ccc2nc(-c3ccc(-c4ccc(CNCCN5CCNCC5)cc4)cc3)[nH]c2c1", "growth inhibition": "74% (active)"}
{"smiles": "Nc1ncc(-c2ccc3[nH]ccc3c2)c2ccc(-c3ccncc3)cc12", "growth inhibition": "100% (active)"}
{"smiles": "Cc1cc(N)c2cc(NC(=O)c3cc4ccccc4s3)ccc2n1", "growth inhibition": "99% (active)"}
{"smiles": "O=C(N[C@@H](Cc1ccccc1)C(=O)O)c1cc(-c2ccc(F)cc2)no1", "note": "(tested in a mixture with another compound)", "growth inhibition": "49% (inactive)"}
{"smiles": "CCCCC(CC)CN1C(=O)C(c2ccccc2)(c2ccccc2)N=C1N", "note": "(stereo not given)", "growth inhibition": "98% (active)"}
{"smiles": "O=C(Nc1ccccc1)N(Cc1cccc(-c2ccc(CNCCc3ccccc3)cc2)c1)C1CCN(Cc2ccccc2)CC1", "growth inhibition": "95% (active)"}
{"smiles": "CCNc1cc(C(=O)N[C@@H](Cc2ccccc2)[C@H](O)CNC(C)(C)CCCC(C)C)cc(N2CCCCS2(=O)=O)c1", "growth inhibition": "98% (active)"}
{"smiles": "COc1cc(C)nc2ccc(NC(=O)Nc3ccc4nc(C)cc(OC)c4c3)cc12", "growth inhibition": "83% (active)"}
{"smiles": "COc1ccc(CNC(=O)C2Cc3ccccc3CN2Cc2ccc3ccccc3c2)cc1", "note": "(stereo not given)", "growth inhibition": "84% (active)"}
{"smiles": "O=C(/C=C/c1ccc2ccccc2c1)NCCCCCN1CCC(c2c[nH]c3ccccc23)CC1", "growth inhibition": "4% (inactive)"}
{"smiles": "O=C(N[C@@H](Cc1ccccc1)C(=O)NC1CCCc2ccccc21)c1ccc(O)c(-c2ccc(Cl)c(Cl)c2)c1", "note": "(stereo not given in full)", "growth inhibition": "99% (active)"}
{"smiles": "COc1cc(Nc2nc(N)n(C(=O)c3ccc4c(c3)OCO4)n2)cc(OC)c1OC", "growth inhibition": "40% (inactive)"}
{"smiles": "CC(C)CCNc1nc(NCCc2ccccc2)c2cc(O)ccc2n1", "growth inhibition": "97% (active)"}
{"smiles": "COc1cccc(CCc2nc3c(N4CCC(Cc5ccccc5)CC4)cccc3n2CC2CNCCO2)c1", "note": "(stereo not given)", "growth inhibition": "96% (active)"}
{"smiles": "O=C(OCC1CCN(Cc2ccccc2)C1)c1ccc(Cl)cc1", "note": "(stereo not given)", "growth inhibition": "4% (inactive)"}
{"smiles": "Oc1ccc(CCNc2nc(NCCCOc3cc(CN4CCCCC4)ccc3F)nc(N3CCNCC3)n2)cc1", "growth inhibition": "-3% (inactive)"}
{"smiles": "Cc1noc(C)c1-c1cccc(CNCc2cccc(-c3cccc(-c4nc5ccc(C(F)(F)F)cc5[nH]4)c3)c2)c1", "growth inhibition": "95% (active)"}
{"smiles": "CC1CCCN1Cc1cccc(-c2ccc(C(=O)NCCOc3ccccc3)s2)c1", "note": "(stereo not given)", "growth inhibition": "0% (inactive)"}
{"smiles": "COc1cc(C(=O)NCCCN2CCN(c3cccc(Cl)c3)CC2)ccc1-c1cc2cc(Cl)c(Cl)cc2[nH]1", "growth inhibition": "86% (active)"}
{"smiles": "CCn1c(SCC(=O)Nc2cc(C(F)(F)F)ccc2Cl)nc2ccccc2c1=O", "growth inhibition": "95% (active)"}
{"smiles": "COc1ccc2nccc([C@@H](O)CN3CCC(NC(=O)Cc4cccc5c(Br)cccc45)CC3)c2c1", "growth inhibition": "34% (inactive)"}
{"smiles": "CC(CN(C)C)C(=O)Nc1cccc(-c2cccc(-c3nc4ccccc4[nH]3)c2)c1", "note": "(stereo not given)", "growth inhibition": "25% (inactive)"}
{"smiles": "Fc1cccc(COc2ccc(Nc3ncnc4sc(C#C[C@H]5CC[C@H](CNCC(F)(F)F)N5)cc34)cc2Cl)c1", "growth inhibition": "51% (active)"}
{"smiles": "COc1cccc2c(NN=Cc3cccc(F)c3)ccnc12", "growth inhibition": "44% (inactive)"}
{"smiles": "CN1CCN(Cc2cc(NC(=O)c3ccc(-c4ccc(Cl)cc4Cl)cc3)ccc2-c2ccccc2)CC1", "growth inhibition": "21% (inactive)"}
{"smiles": "CCCCCCN(CCCCCC)CC(O)c1cc(-c2ccc(Cl)cc2)nc2c(C)cc(C)cc12", "note": "(stereo not given)", "growth inhibition": "98% (active)"}
{"smiles": "Cc1cc(N)c2cc(NC(=O)c3cc(C(F)(F)F)cc(C(F)(F)F)c3)ccc2n1", "growth inhibition": "99% (active)"}
{"smiles": "O=C(Nc1ccc(Cl)cc1)c1ccc(S(=O)(=O)NCC2CCN(CC3CCCCC3)CC2)cc1", "growth inhibition": "8% (inactive)"}
{"smiles": "COc1cccc(NC(=O)CSc2nc(-c3ccccc3Cl)ns2)c1", "growth inhibition": "100% (active)"}
{"smiles": "CC(C)c1ccc(S(=O)(=O)Nc2cccc(CCN3CCC(N4CCCCC4)CC3)c2)cc1", "growth inhibition": "35% (inactive)"}
{"smiles": "Cn1cnc2c(SCc3ccccc3OCc3ccccc3)ncnc21", "growth inhibition": "34% (inactive)"}
{"smiles": "O=C(Nc1ccc(N2CCNCC2)nc1)c1oc(-c2ccccc2)nc1C(F)(F)F", "growth inhibition": "62% (active)"}
{"smiles": "CC(=O)Nc1nc(C(=O)Nc2ccc(-c3cccc(-c4nc5ccccc5[nH]4)c3)cc2)cs1", "growth inhibition": "83% (active)"}
{"smiles": "Cc1ccc(S(=O)(=O)NC2CCN(CCNC(=O)Nc3cc(C)nc4ccccc34)C2)cc1", "note": "(stereo not given)", "growth inhibition": "42% (inactive)"}
{"smiles": "O=C(Nc1ccc(-c2csc(-c3nc4ccccc4[nH]3)c2)cc1)Nc1ccsc1", "growth inhibition": "17% (inactive)"}
{"smiles": "O=C(NC1CCCCCC1)C1CCCN(C(=O)c2ccc(O)c(-c3ccc(Cl)c(Cl)c3)c2)C1", "note": "(stereo not given)", "growth inhibition": "21% (inactive)"}
{"smiles": "CCCNC(=O)CN1CN(c2ccccc2)C2(CCN(C(=O)c3ccc(C(C)(C)C)cc3)CC2)C1=O", "growth inhibition": "98% (active)"}
{"smiles": "N#Cc1ccc2[nH]cc(CN3CCC4(CC3)CN(CCNCc3ccccc3)C(=O)O4)c2c1", "growth inhibition": "0% (inactive)"}
{"test": "human hepatoma cell viability loss – ATP luminescence, cytotoxicity control for P. falciparum antimalarial project, primary screen (AID 2303;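 active = inhibition above 50%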;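 also: 0% = DMSO wells and 100% = digitonin-killed cells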)", "details": "HepG2 viability, 24-48 h, at 10 µM, stronger effect = higher value"}
{"smiles": "N#Cc1ccc(N2CCN(Cc3ccc(-c4cccc(-c5nc6ccccc6[nH]5)c4)cc3)CC2)nc1", "inhibition": "33% (inactive)"}
{"smiles": "COc1ccc(CNCc2ccc(-c3cccc(-c4nc5ccc(F)cc5[nH]4)c3)cc2)cc1", "inhibition": "33% (inactive)"}
{"smiles": "FC(F)(F)c1ccc2nc(-c3ccc(-c4ccc(CNCCN5CCNCC5)cc4)cc3)[nH]c2c1", "inhibition": "13% (inactive)"}
{"smiles": "Nc1ncc(-c2ccc3[nH]ccc3c2)c2ccc(-c3ccncc3)cc12", "inhibition": "42% (inactive)"}
{"smiles": "Cc1cc(N)c2cc(NC(=O)c3cc4ccccc4s3)ccc2n1", "inhibition": "100% (active)"}
{"smiles": "O=C(N[C@@H](Cc1ccccc1)C(=O)O)c1cc(-c2ccc(F)cc2)no1", "note": "(tested in a mixture with another compound)", "inhibition": "-2% (inactive)"}
{"smiles": "CCCCC(CC)CN1C(=O)C(c2ccccc2)(c2ccccc2)N=C1N", "note": "(stereo not given)", "inhibition": "32% (inactive)"}
{"smiles": "O=C(Nc1ccccc1)N(Cc1cccc(-c2ccc(CNCCc3ccccc3)cc2)c1)C1CCN(Cc2ccccc2)CC1", "inhibition": "100% (active)"}
{"smiles": "CCNc1cc(C(=O)N[C@@H](Cc2ccccc2)[C@H](O)CNC(C)(C)CCCC(C)C)cc(N2CCCCS2(=O)=O)c1", "inhibition": "5% (inactive)"}
{"smiles": "COc1cc(C)nc2ccc(NC(=O)Nc3ccc4nc(C)cc(OC)c4c3)cc12", "inhibition": "79% (active)"}
{"smiles": "COc1ccc(CNC(=O)C2Cc3ccccc3CN2Cc2ccc3ccccc3c2)cc1", "note": "(stereo not given)", "inhibition": "15% (inactive)"}
{"smiles": "O=C(/C=C/c1ccc2ccccc2c1)NCCCCCN1CCC(c2c[nH]c3ccccc23)CC1", "inhibition": "18% (inactive)"}
{"smiles": "O=C(N[C@@H](Cc1ccccc1)C(=O)NC1CCCc2ccccc21)c1ccc(O)c(-c2ccc(Cl)c(Cl)c2)c1", "note": "(stereo not given in full)", "inhibition": "-3% (inactive)"}
{"smiles": "COc1cc(Nc2nc(N)n(C(=O)c3ccc4c(c3)OCO4)n2)cc(OC)c1OC", "inhibition": "60% (active)"}
{"smiles": "CC(C)CCNc1nc(NCCc2ccccc2)c2cc(O)ccc2n1", "inhibition": "6% (inactive)"}
{"smiles": "COc1cccc(CCc2nc3c(N4CCC(Cc5ccccc5)CC4)cccc3n2CC2CNCCO2)c1", "note": "(stereo not given)", "inhibition": "4% (inactive)"}
{"smiles": "O=C(OCC1CCN(Cc2ccccc2)C1)c1ccc(Cl)cc1", "note": "(stereo not given)", "inhibition": "-3% (inactive)"}
{"smiles": "Oc1ccc(CCNc2nc(NCCCOc3cc(CN4CCCCC4)ccc3F)nc(N3CCNCC3)n2)cc1", "inhibition": "30% (inactive)"}
{"smiles": "Cc1noc(C)c1-c1cccc(CNCc2cccc(-c3cccc(-c4nc5ccc(C(F)(F)F)cc5[nH]4)c3)c2)c1", "inhibition": "18% (inactive)"}
{"smiles": "CC1CCCN1Cc1cccc(-c2ccc(C(=O)NCCOc3ccccc3)s2)c1", "note": "(stereo not given)", "inhibition": "26% (inactive)"}
{"smiles": "COc1cc(C(=O)NCCCN2CCN(c3cccc(Cl)c3)CC2)ccc1-c1cc2cc(Cl)c(Cl)cc2[nH]1", "inhibition": "35% (inactive)"}
{"smiles": "CCn1c(SCC(=O)Nc2cc(C(F)(F)F)ccc2Cl)nc2ccccc2c1=O", "inhibition": "8% (inactive)"}
{"smiles": "COc1ccc2nccc([C@@H](O)CN3CCC(NC(=O)Cc4cccc5c(Br)cccc45)CC3)c2c1", "inhibition": "15% (inactive)"}
{"smiles": "CC(CN(C)C)C(=O)Nc1cccc(-c2cccc(-c3nc4ccccc4[nH]3)c2)c1", "note": "(stereo not given)", "inhibition": "42% (inactive)"}
{"smiles": "Fc1cccc(COc2ccc(Nc3ncnc4sc(C#C[C@H]5CC[C@H](CNCC(F)(F)F)N5)cc34)cc2Cl)c1", "inhibition": "10% (inactive)"}
{"smiles": "COc1cccc2c(NN=Cc3cccc(F)c3)ccnc12", "inhibition": "12% (inactive)"}
{"smiles": "CN1CCN(Cc2cc(NC(=O)c3ccc(-c4ccc(Cl)cc4Cl)cc3)ccc2-c2ccccc2)CC1", "inhibition": "52% (active)"}
{"smiles": "CCCCCCN(CCCCCC)CC(O)c1cc(-c2ccc(Cl)cc2)nc2c(C)cc(C)cc12", "note": "(stereo not given)", "inhibition": "27% (inactive)"}
{"smiles": "Cc1cc(N)c2cc(NC(=O)c3cc(C(F)(F)F)cc(C(F)(F)F)c3)ccc2n1", "inhibition": "100% (active)"}
{"smiles": "O=C(Nc1ccc(Cl)cc1)c1ccc(S(=O)(=O)NCC2CCN(CC3CCCCC3)CC2)cc1", "inhibition": "40% (inactive)"}
{"smiles": "COc1cccc(NC(=O)CSc2nc(-c3ccccc3Cl)ns2)c1", "inhibition": "7% (inactive)"}
{"smiles": "CC(C)c1ccc(S(=O)(=O)Nc2cccc(CCN3CCC(N4CCCCC4)CC3)c2)cc1", "inhibition": "37% (inactive)"}
{"smiles": "Cn1cnc2c(SCc3ccccc3OCc3ccccc3)ncnc21", "inhibition": "6% (inactive)"}
{"smiles": "O=C(Nc1ccc(N2CCNCC2)nc1)c1oc(-c2ccccc2)nc1C(F)(F)F", "inhibition": "7% (inactive)"}
{"smiles": "CC(=O)Nc1nc(C(=O)Nc2ccc(-c3cccc(-c4nc5ccccc5[nH]4)c3)cc2)cs1", "inhibition": "68% (active)"}
{"smiles": "Cc1ccc(S(=O)(=O)NC2CCN(CCNC(=O)Nc3cc(C)nc4ccccc34)C2)cc1", "note": "(stereo not given)", "inhibition": "-2% (inactive)"}
{"smiles": "O=C(Nc1ccc(-c2csc(-c3nc4ccccc4[nH]3)c2)cc1)Nc1ccsc1", "inhibition": "50% (active)"}
{"smiles": "O=C(NC1CCCCCC1)C1CCCN(C(=O)c2ccc(O)c(-c3ccc(Cl)c(Cl)c3)c2)C1", "note": "(stereo not given)", "inhibition": "5% (inactive)"}
{"smiles": "CCCNC(=O)CN1CN(c2ccccc2)C2(CCN(C(=O)c3ccc(C(C)(C)C)cc3)CC2)C1=O", "inhibition": "0% (inactive)"}
{"smiles": "N#Cc1ccc2[nH]cc(CN3CCC4(CC3)CN(CCNCc3ccccc3)C(=O)O4)c2c1", "inhibition": "-5% (inactive)"}
